26 molecules from PubChem BioAssay (NCATS) can be followed below.

The structures appear in SMILES notation. Values without a mark were called inactive. Records with an inconclusive call do not appear. Activity calls are given as the source filed them. Unless noted, calls come from the whole dose curve; as a rule, active = well fitted curve in the direction sought with a large enough effect; inconclusive = small, poorly fitted or top-dose-only effect, or another doubt; inactive = no such curve, though single readings can be large; an effect the other way counts as inactive or inconclusive.

The target of test [1] is T1, Hexokinase-4 (Homo sapiens) + Glucokinase regulatory protein (Homo sapiens) (UniProt P35557+Q14397). Nature of the test: qHTS assay for inhibitors of recombinant human GCK-GKRP interaction: Diaphorase-coupled assay (AID 743205). The procedure, abridged: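 A kinetic fluorescence read (Ex 525/Em 590 nm, every minute for 30 minutes) tracked resorufin from a G6PDH-diaphorase coupled GCK reaction. It contained 10 nM GST-GCK, 10 nM FLAG-GKRP, 5 mM glucose, 0.4 mM ATP in Hepes pH 7.6. Normalized to with/without-enzyme DMSO controls.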
For orientation: Quantitative high-throughput screening tests each substance at several concentrations.

The target of test [2] is T1, Hexokinase-4 (Homo sapiens) + Glucokinase regulatory protein (Homo sapiens). Nature of the test: qHTS assay for inhibitors of recombinant human GCK-GKRP interaction: ADP-Glo assay (AID 743206).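 Note: plate controls were DMSO plus enzyme for no effect and no enzyme for full effect.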 The procedure, abridged: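 GST-GCK and FLAG-GKRP (15 nM each in the dispensed mix, with 2 uM S6P) react with 0.4 mM ATP and 5 mM glucose (final) in Hepes pH 7.6 for 60 min at room temperature. ADP is measured by ADP-Glo luminescence.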

Test [3] has the same target. Nature of the test: qHTS assay for inhibitors of recombinant human GCK-GKRP interaction: HTRF assay (AID 743207).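 Note: 0% = DMSO with GCK present and -100% = DMSO wells lacking GCK.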 In short, it runs like this:
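After 60 min equilibration at room temperature with anti-FLAG XL665 and anti-GST antibodies, FRET ratio (665/615 nm, excitation 320 nm) was read. Proteins: GST-GCK and FLAG-GKRP, each 5 nM, plus 2 uM S6P, pH 7.1 buffer; GCK-free wells define minimum signal.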

Test [4] in a line: qHTS Assay for Identifying Gametocytocidal Compounds (AID 743244).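 For max response: % is set by controls: 0 for no effect and ±100 for the full control effect; actives lower the fluorescent signal which means gametocytes are killed.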 Note: potency is the fitted concentration of half-maximal effect. To be noted: P. falciparum 3D7 stage III-V gametocytes, alamarBlue, 72 h; max response: active compounds read low. The procedure, abridged:
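In this qHTS viability screen, late-stage 3D7 gametocytes are incubated with compound for 72 h, then with alamarBlue for 24 h; reduced resorufin fluorescence marks killing.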

Test [5] is described as follows: qHTS assay for measurement of the activity of small molecule inhibitors on Zika virus induced Caspase-3 activity in human iPSC derived neural progenitor cells (hNPCs) (AID 1224857). Note: % of control where 0% means no effect; nearly all actives have a fitted effect of over 65% in size. In short, it runs like this: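 In medium with heparin 2 ug/ml and cyclopamine 2 uM, hNPCs (350 cells/well) received compound for one hour and then Zika virus at 2 FFU/cell; caspase activity was measured by Caspase-Glo 3/7 luminescence 6 h post-infection.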

Test [6] can be described thus: qHTS assay for measurement of the activity of small molecule inhibitors on Zika virus induced Caspase-3 activity in human astrocytoma cells (AID 1224859).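 Note: plate controls were ZIKV-infected untreated cells for no effect and uninfected cells for full effect.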 In short, it runs like this: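 A cell-based luminescent caspase-3/7 assay used SNB-19 cells infected with ZIKV (2 FFU/cell) for 6 h following 1 h compound pretreatment.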
Test [7] can be described thus: Natriuretic polypeptide receptor (hNpr1) antagonism - Pilot counterscreen GloSensor control cell line (AID 1347045; calls by dose curve; note: series mostly up to about 38 µM; % is set by controls: 0 for no effect and ±100 for the full control effect). In short, it runs like this: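 HEK293 cGMP GloSensor cells preloaded 2 h with 2% GloSensor reagent, then compound 30 min before baseline luminescence read. Stimulated with 50 uM sodium nitroprusside, 20 min at room temperature, then read again; counterscreen for Npr1 antagonism.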

For test [8], the target named is Atrial natriuretic peptide receptor 1 (Homo sapiens) (UniProt P16066). Nature of the test: Natriuretic polypeptide receptor (hNpr1) antagonism - Pilot screen (AID 1347049; calls by dose curve;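 note: agonist-evoked cGMP luminescence read 20 min after hNppA addition; series mostly up to about 58 µM; % is set by controls: 0 for no effect and ±100 for the full control effect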). The procedure, abridged:
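Readout is cGMP-driven firefly luciferase luminescence in HEK293 cells carrying hNpr1 and a PDE5-domain GloSensor, read before and 20 min after 0.1 nM hNppA stimulation. Cells had 2% substrate reagent for 2 h and test compound for 30 min.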

In test [9] the target is Atrial natriuretic peptide receptor 2 (Homo sapiens) (UniProt P20594). Nature of the test: Natriuretic polypeptide receptor (hNpr2) antagonism - Pilot subtype selectivity assay (AID 1347050; calls by dose curve; note: % is set by controls: 0 for no effect and ±100 for the full control effect). The procedure, abridged:
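Pilot selectivity screen against hNpr2: HEK293 cGMP-sensor cells are treated with LOPAC1280 compounds, then with hNppC peptide at 1 nM final. The cGMP-driven luminescence change over 20 min at room temperature is the read-out.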

Test [10] in a line: qHTS assay for cell viability of HEK293 cells (AID 743288). Note: % is set by controls: 0 for no effect and ±100 for the full control effect; nearly all actives have a fitted effect of over 50% in size. To be noted: ATP luminescence (CellTiter-Glo), 18 h; max response: active compounds read low. The procedure, abridged:
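Total intracellular ATP, measured with a luciferase-coupled reagent, indicates the number of viable HEK293 cells. Exposure to test chemicals lasts 18 h at 37 C in 1,536-well format at 2,000 cells/well.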

Test [11] is described as follows: qHTS assay for cell viability of the p53RE-bla HCT-116 cell line (AID 743292). Note: potency is the fitted concentration of half-maximal effect; nearly all actives have a fitted effect of over 55% in size. In short, it runs like this:
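ATP-based luminescence, 16 h compound exposure at 37 C, p53RE-bla HCT-116 cells at 4,000/well.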

T1 sequence (P35557 whole entry, looked up): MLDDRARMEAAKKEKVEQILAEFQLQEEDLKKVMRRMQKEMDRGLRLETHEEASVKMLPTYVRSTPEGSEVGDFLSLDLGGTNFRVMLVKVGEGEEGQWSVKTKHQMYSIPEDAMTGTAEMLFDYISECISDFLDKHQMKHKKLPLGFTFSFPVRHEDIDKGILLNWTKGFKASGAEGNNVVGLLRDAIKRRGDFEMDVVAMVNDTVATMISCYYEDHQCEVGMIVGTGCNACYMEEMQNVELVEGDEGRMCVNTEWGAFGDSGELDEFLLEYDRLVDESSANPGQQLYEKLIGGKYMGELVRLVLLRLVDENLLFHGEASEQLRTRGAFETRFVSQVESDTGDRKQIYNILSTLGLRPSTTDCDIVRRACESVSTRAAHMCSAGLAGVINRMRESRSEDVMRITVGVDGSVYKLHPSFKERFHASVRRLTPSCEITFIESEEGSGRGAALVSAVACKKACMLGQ
T1 sequence (Q14397 whole entry, looked up): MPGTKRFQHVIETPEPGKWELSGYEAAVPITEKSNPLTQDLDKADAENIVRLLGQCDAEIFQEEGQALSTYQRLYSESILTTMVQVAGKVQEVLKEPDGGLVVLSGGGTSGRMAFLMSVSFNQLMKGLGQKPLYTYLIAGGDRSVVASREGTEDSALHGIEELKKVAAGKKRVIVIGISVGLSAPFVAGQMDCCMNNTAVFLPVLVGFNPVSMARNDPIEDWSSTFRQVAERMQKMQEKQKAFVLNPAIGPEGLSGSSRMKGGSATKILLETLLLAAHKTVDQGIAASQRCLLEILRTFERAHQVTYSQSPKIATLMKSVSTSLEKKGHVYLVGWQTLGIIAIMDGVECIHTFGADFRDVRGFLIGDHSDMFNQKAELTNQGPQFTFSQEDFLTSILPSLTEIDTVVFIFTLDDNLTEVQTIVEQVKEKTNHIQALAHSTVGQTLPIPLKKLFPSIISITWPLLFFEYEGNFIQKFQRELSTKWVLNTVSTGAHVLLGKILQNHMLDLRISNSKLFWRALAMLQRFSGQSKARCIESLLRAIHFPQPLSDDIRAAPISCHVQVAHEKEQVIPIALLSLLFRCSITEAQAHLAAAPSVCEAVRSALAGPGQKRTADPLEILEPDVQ
Atrial natriuretic peptide receptor 2 (Homo sapiens), sequence (P20594 whole entry, looked up): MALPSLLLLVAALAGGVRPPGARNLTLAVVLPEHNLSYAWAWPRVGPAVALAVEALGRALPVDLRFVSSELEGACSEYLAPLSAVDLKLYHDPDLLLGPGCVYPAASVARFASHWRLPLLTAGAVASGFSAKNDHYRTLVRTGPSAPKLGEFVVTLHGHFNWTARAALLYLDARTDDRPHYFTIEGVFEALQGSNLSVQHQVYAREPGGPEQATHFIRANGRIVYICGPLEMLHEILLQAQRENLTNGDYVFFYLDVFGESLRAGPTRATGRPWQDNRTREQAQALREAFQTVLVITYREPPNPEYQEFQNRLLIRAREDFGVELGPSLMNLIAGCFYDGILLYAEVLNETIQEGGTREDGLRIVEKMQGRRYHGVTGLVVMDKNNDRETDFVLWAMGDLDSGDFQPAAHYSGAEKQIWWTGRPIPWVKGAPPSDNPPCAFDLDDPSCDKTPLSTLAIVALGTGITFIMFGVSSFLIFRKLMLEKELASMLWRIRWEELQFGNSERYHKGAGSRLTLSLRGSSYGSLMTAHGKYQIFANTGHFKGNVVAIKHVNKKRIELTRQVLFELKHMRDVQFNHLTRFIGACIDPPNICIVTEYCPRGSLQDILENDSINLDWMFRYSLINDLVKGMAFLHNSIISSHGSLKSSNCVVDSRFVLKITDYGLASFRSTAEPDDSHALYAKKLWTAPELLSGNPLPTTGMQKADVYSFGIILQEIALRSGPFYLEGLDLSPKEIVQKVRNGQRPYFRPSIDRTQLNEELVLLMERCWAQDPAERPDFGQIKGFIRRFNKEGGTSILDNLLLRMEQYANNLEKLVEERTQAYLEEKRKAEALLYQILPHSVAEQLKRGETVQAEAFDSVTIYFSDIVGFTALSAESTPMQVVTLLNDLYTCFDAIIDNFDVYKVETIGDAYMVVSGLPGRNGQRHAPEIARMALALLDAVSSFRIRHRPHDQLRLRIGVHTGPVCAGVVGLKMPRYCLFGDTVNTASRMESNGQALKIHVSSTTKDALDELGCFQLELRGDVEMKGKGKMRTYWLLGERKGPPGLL
Atrial natriuretic peptide receptor 1 (Homo sapiens), sequence (P16066 whole entry, looked up): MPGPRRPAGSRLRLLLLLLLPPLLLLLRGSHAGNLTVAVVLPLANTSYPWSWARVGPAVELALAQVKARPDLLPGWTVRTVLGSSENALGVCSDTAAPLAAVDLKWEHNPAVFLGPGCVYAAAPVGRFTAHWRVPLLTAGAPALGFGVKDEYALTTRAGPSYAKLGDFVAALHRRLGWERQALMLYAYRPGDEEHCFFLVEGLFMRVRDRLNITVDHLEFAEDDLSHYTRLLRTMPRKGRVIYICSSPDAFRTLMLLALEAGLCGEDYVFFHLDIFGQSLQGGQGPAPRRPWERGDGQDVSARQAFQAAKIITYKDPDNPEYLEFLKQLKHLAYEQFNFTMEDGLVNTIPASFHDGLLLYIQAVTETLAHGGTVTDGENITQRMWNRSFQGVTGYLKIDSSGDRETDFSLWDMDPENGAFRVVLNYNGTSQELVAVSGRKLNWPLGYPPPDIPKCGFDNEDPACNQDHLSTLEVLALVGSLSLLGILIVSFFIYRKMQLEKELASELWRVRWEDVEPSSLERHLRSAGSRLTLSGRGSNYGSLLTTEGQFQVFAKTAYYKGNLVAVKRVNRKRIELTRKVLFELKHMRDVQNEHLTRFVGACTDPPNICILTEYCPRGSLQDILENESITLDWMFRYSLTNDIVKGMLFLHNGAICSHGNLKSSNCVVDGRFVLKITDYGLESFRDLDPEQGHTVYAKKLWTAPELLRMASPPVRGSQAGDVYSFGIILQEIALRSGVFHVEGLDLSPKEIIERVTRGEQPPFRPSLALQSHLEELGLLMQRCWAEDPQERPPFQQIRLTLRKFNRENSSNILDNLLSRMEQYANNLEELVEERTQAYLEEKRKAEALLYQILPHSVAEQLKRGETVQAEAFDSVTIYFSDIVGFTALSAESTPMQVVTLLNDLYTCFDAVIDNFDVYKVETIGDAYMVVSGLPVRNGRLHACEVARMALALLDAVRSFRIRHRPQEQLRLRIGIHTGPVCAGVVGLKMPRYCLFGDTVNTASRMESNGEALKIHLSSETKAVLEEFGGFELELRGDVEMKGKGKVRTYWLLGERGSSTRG

Turning to `COC(=O)C1=C(C)NC(C)=C([N+](=O)[O-])C1c1ccccc1C(F)(F)F` (stereo not drawn), the Potency result in test [1], in test [2], in test [3], in test [5], in test [6] and in test [7] was “inactive” in each case. Besides, the Potency result in test [8] is “inactive”. Also, in test [4], the max response is 19.5%.

With `c1ccc2c(c1)CC(N1CCN(c3cccc4c3OCCO4)CC1)C2`, the Potency entry in test [1], in test [2], in test [3], in [5], in [6] and in [7] was “inactive” throughout. The Potency entry in [8] is “inactive”.

Turning to `CCCCCCCCCCCCCCC[C@H](O)[C@H](N)CO`, the Potency result in test [1], in test [2], in test [5], in [6], in test [7] and in test [8] was “inactive” in each case.

Regarding `Cc1ccc2c(c1)C(N1CCN(C)CC1)=Nc1cccnc1N2`, the Potency entry in test [1], in test [2], in test [3], in test [5], in test [6] and in test [7] was “inactive” in each case. The Potency result in test [8] is “inactive”. Further, in test [4], the max response is 23%.

Regarding `C[C@H](NC(=O)/C(C#N)=C/c1ccc(O)c(O)c1)c1ccccc1`, the Potency result in test [1], in [2], in [3], in test [5], in test [6] and in [7] was “inactive” in each case. Further, in test [8], the Potency entry was “inactive”. Moreover, in test [4], the max response was -11%.

As to `CC(=O)SC1CC2=CC(=O)CC[C@]2(C)C2CC[C@@]3(C)C(CC[C@@]34CCC(=O)O4)C12` (stereo partly drawn), the Potency entry in [1], in test [2], in test [3], in test [5], in test [6] and in [7] was “inactive” throughout. In test [8], the Potency entry was “inactive”. Besides, in test [4], the max response was 7.64%.

Turning to `CN1C2CCC1CC(OC(c1ccccc1)c1ccccc1)C2` (stereo not drawn), the Potency entry in [1], in test [2], in test [3], in test [5], in test [6] and in test [7] was “inactive” each time. The Potency result in test [8] is “inactive”.

As to `Cn1c(=O)c2c(nc(/C=C/c3cccc(Cl)c3)n2C)n(C)c1=O`, the Potency result in test [1], in [2], in [3], in test [5], in test [6] and in [7] was “inactive” in each case. Also, in test [9], the Potency result was “inactive”.

For the molecule `NC[C@@H]1O[C@H](c2ccccc2)Cc2c1ccc(O)c2O`, the Potency entry in test [1], in test [2], in test [3], in test [5], in test [6] and in test [7] was “inactive” in each case. Besides, the Potency entry in test [9] is “inactive”.

As for `CN1Cc2sccc2C(c2ccc(O)c(O)c2)C1` (stereo not drawn), the Potency entry in [1], in test [2], in [5], in test [6], in test [7] and in test [8] was “inactive” throughout. Also, in test [4], the Potency was 891 nM (active).

Regarding `CNCCc1cnc(CCC(c2ccccc2)c2ccccc2)[nH]1`, the Potency result in [1], in [2], in test [3], in [5], in test [6] and in [7] was “inactive” in each case. In addition, the Potency result in test [8] was “inactive”. The Potency in test [4] was 1260 nM (active).

In the case of `CC(O)C(O)[C@H]1CNc2nc(N)[nH]c(=O)c2N1` (stereo partly drawn), the Potency entry in test [1], in [2], in test [3], in test [5], in test [6] and in [7] was “inactive” each time. For the same molecule, the Potency entry in test [8] is “inactive”.

Consider `COc1ccc2c(c1)c(CC(=O)O)c(C)n2C(=O)c1ccccc1`, for which the Potency entry in test [1], in test [2], in [3], in test [5], in [6] and in test [7] was “inactive” in each case. The Potency entry in test [8] was “inactive”. Besides, in test [4], the max response was 11.3%.

In the case of `O=C1NC(=O)c2cc(Nc3ccccc3)c(Nc3ccccc3)cc21`, the Potency result in test [1], in [2], in test [3], in test [5], in test [6] and in [7] was “inactive” each time. In addition, the Potency entry in test [8] was “inactive”.

As to `CCCc1c(-c2ccc(O)cc2)nn(-c2ccc(O)cc2)c1-c1ccc(O)cc1`, the Potency result in test [1], in test [2], in [5], in test [6], in test [7] and in [8] was “inactive” in each case. Besides, the Potency entry in [9] is “inactive”. The figures for the max response in test [4] and in test [10] were 23.6% and -10.3%, respectively. Moreover, the Potency in test [11] was 70800 nM (active).

For `COc1cc([C@@H]2c3cc4c(cc3[C@H](O)C3COC(=O)[C@@H]32)OCO4)cc(OC)c1OC` (stereo partly drawn), the Potency entry in [1], in test [2], in test [3], in test [5], in test [6] and in [7] was “inactive” each time. In addition, the Potency result in [8] was “inactive”.

For the molecule `C=CCn1c(=O)c2c(nc(-c3ccc(S(=O)(=O)O)cc3)n2C)n(C)c1=O`, the Potency entry in test [1], in test [2], in [3], in test [5], in test [6] and in test [7] was “inactive” each time. The Potency entry in test [8] was “inactive”. Besides, in [4], the max response is 2.53%.

For `CC(C)[C@@H]1CC[C@@H](C)C[C@@H]1P(=O)(c1ccccc1)c1ccccc1`, the Potency result in test [1], in test [2], in [5], in [6], in test [7] and in [8] was “inactive” throughout. Moreover, the Potency result in test [9] was “inactive”. Moreover, the max response in [4] is 7.79%.

Take `NC(N)=NC(N)=Nc1cccc(Cl)c1`: the Potency result in test [1], in test [2], in test [3], in test [5], in test [6] and in test [7] was “inactive” in each case. In addition, the Potency entry in test [8] was “inactive”. Also, the max response in [4] is 35.4%.

Take `CCCCCCCCCCC/C=C\C(C)(C)/C=C\CCCC(=O)O`: the Potency entry in test [1], in test [2], in test [3], in test [5], in test [6] and in test [7] was “inactive” each time. For the same molecule, in test [9], the Potency result is “inactive”.

Regarding `NC(C(=O)N[C@@H]1C(=O)N2C(C(=O)O)=C(Cl)CS[C@H]12)c1ccccc1` (stereo partly drawn), the Potency entry in test [1], in [2], in test [5], in [6], in [7] and in test [8] was “inactive” throughout. Besides, in [4], the max response was 8.93%.

For the molecule `Nc1nc2c(nc(Br)n2C2OC3COP(=O)(O)O[C@@H]3C2O)c(=O)[nH]1` (stereo partly drawn), the Potency result in test [1], in [2], in test [3], in test [5], in test [6] and in test [7] was “inactive” throughout. Moreover, in test [8], the Potency result is “inactive”. Also, in [4], the max response is 9.58%.

In the case of `CSC(N)=NCCC[C@H](N)C(=O)O`, the Potency entry in [1], in [2], in [3], in test [5], in test [6] and in test [7] was “inactive” in each case. The Potency result in test [9] was “inactive”. The max response in [4] is 9.52%.

Turning to `CCCCC[C@H](CC(=O)NO)C(=O)N[C@H](C(=O)N1CCC[C@H]1CO)C(C)C`, the Potency result in test [1], in test [2], in test [3], in [5], in [6] and in test [7] was “inactive” in each case. Further, in [9], the Potency entry was “inactive”. Further, in test [4], the max response is 14.1%.

With `Cc1nc2c(OCc3ccccc3)cccn2c1CC#N`, the Potency entry in test [1], in test [2], in [3], in test [5], in test [6] and in [7] was “inactive” each time. In addition, the Potency entry in test [9] is “inactive”. Besides, the max response in [4] was 18.4%.

As to `CC(N)(C(=O)O)c1ccc(C(=O)O)cc1` (stereo not drawn), the Potency result in test [1], in test [2], in test [3], in test [5], in test [6] and in test [7] was “inactive” in each case. Besides, the Potency entry in [9] was “inactive”. In addition, the max response in test [4] was 12%.
